Results as given in PubChem BioAssay (EPA / NIEHS).
Inconclusive results are not listed. Activity calls are given as the source filed them. Rule for the calls, unless noted: active = hit-call score of the fitted dose curve at least 0.9, where 1 is the maximum; inactive = score below 0.9.

Tests used:
[1] = CCTE_Mundy_HCI_Cortical_NOG_NeuriteLength: CCTE's Neurite Outgrowth Assay in rat cortical cells for Neurite Length, Mundy Lab (AID 2284213);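 note: neurites imaged about 48 to 50 h after chemical exposure began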
Procedure, shortened: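 First, rat primary cortical cells were plated and, 2 h later, given test chemical as a 1/10 dilution. Finally, βIII-tubulin immunostaining enabled automated imaging of neurite length.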

[2] = CCTE_Mundy_HCI_Cortical_Synap_Neur_Matur_NeuriteSpotCountPerNeuron: CCTE's Synaptogenesis and Neurite Maturation Assay in rat cortical cells for Neurite Spot Count per Neuron Count, Mundy Lab (AID 2284215)
Procedure, shortened: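 Developing rat cortical neurons, with glia suppressed by AraC, are exposed to chemicals from DIV 7 to DIV 12. Automated fluorescence imaging of MAP2-labelled neurites and synaptophysin puncta yields a count per neuron, normalised against DMSO wells.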

[3] = CCTE_Mundy_HCI_Cortical_Synap_Neur_Matur_SynapseCount: CCTE's Synaptogenesis and Neurite Maturation Assay in rat cortical cells for Synapse Count, Mundy Lab (AID 2284218)
Procedure, shortened: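 Endpoint: synapses/neuron by HCI (synaptophysin puncta on MAP2-labelled neurites, Hoechst nuclei). Rat primary cortical cells, AraC DIV 5, dosed DIV 7, fixed DIV 12; DMSO negative control.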

[4] = CCTE_Mundy_HCI_hN2_NOG_NeuriteCount: CCTE's Neurite Outgrowth Assay in human hN2 cells for Neurite Count, Mundy Lab (AID 2284219; active = hit-call score of the fitted dose curve at least 0.9, where 1 is the maximum)
Procedure, shortened: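 In this morphology assay, hNP1-derived neurons received test chemical 2 h post-plating and were fixed two days later in warm paraformaldehyde/sucrose containing Hoechst 33342. Neurites, labelled by rabbit anti-βIII-tubulin (1:800) and Alexa Fluor-488 (1:500), were counted automatically.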

[5] = CCTE_Mundy_HCI_hN2_NOG_NeuriteLength: CCTE's Neurite Outgrowth Assay in human hN2 cells for Neurite Length, Mundy Lab (AID 2284220; active = hit-call score of the fitted dose curve at least 0.9, where 1 is the maximum)
Procedure, shortened: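 Plate hNP1-derived neurons, then add chemical 2 h later as a 1/10 dilution. Stain with anti-βIII-tubulin then Alexa Fluor-488 secondary, and image automatically to measure neurite length.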

[6] = CCTE_Mundy_HCI_hN2_NOG_NeuronCount: CCTE's Neurite Outgrowth Assay in human hN2 cells for Neuron Count, Mundy Lab (AID 2284221; active = hit-call score of the fitted dose curve at least 0.9, where 1 is the maximum)
Procedure, shortened: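 Read-out is the number of betaIII-tubulin-positive neurons imaged by automated high-content analysis, with DMSO as negative control.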

[7] = CCTE_Mundy_HCI_Cortical_Synap_Neur_Matur_NeuriteCount: CCTE's Synaptogenesis and Neurite Maturation Assay in rat cortical cells for Neurite Count, Mundy Lab (AID 2284222)
Procedure, shortened: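 Chemical exposure runs DIV 7–12 in rat cortical cultures, glia suppressed by AraC at DIV 5; measurement is at DIV 12. Imaging-derived neurite counts are fitted against DMSO baseline.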

[8] = CCTE_Mundy_HCI_Cortical_Synap_Neur_Matur_CellBodySpotCount: CCTE's Synaptogenesis and Neurite Maturation Assay in rat cortical cells for Cell Body Spot Count, Mundy Lab (AID 2284223)
Procedure, shortened: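 Chemicals were applied to AraC-treated rat primary cortical cells at DIV 7 and measured at DIV 12. Fixed cells were labelled for MAP2, synaptophysin and nuclei, and high-content imaging gave cell body synaptophysin spot counts per neuron relative to DMSO.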

[9] = CCTE_Mundy_HCI_hNP1_Pro_ResponderAvgInten: CCTE's Proliferation Assay in human neuroprogenitor cells, Mundy Lab (AID 2284224; active = hit-call score of the fitted dose curve at least 0.9, where 1 is the maximum)
Procedure, shortened: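 Proliferation was scored as BrdU labelling intensity in human neural progenitors derived from WA09 embryonic cells, measured 26.25 hours after chemical dosing. Activity was fitted relative to DMSO.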

[10] = UKN4_HCS_LUHMES_cell_viability: Viability Assessment in the University of Konstanz (UKN) Leist Lab Neurite Outgrowth Assay in human LUHMES cells (UKN4) (AID 2284232)
Procedure, shortened: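 Measured in replated, 2-day-differentiated LUHMES cells treated 24 h; stained 30 min with H-33342 and calcein-AM before high-content imaging.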

[11] = UKN2_HCS_IMR90_cell_viability: Viability Assessment in the University of Konstanz (UKN) Leist Lab Neural Crest Cell Migration Assay in human induced IMR90 Pluripotent Stem Cells (UKN2) (AID 2284233);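 note: cells exposed to compound for 24 h after a 24 h migration phase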
Procedure, shortened: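 After calcein-AM/Hoechst staining, viability is quantified by high-content fluorescence imaging, relative to DMSO, in iPSC (IMR90)-derived neural crest cells. Exposure lasts 24 h, starting after a 24 h migration period on PLO/laminin/fibronectin coating.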

[12] = CCTE_Mundy_HCI_Cortical_NOG_NeuronCount: CCTE's Neurite Outgrowth Assay in rat cortical cells for Neuron Count, Mundy Lab (AID 2284236; active = hit-call score of the fitted dose curve at least 0.9, where 1 is the maximum;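 note: neurons counted by imaging betaIII-tubulin and Hoechst stained cortical cells; cells exposed to compound for about 48 hours before fixation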)
Procedure, shortened: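 Read-out: neuron number by high-content imaging of betaIII-tubulin (Alexa Fluor-488) and Hoechst-labelled rat primary cortical cells.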

[13] = CCTE_Mundy_HCI_Cortical_NOG_BPCount: CCTE's Neurite Outgrowth Assay in rat cortical cells for Branch Point Count, Mundy Lab (AID 2284237);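 note: branch points counted about two days after chemical exposure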
Procedure, shortened: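 Measured 50.33 h after dosing, this morphology endpoint uses rat primary cortical cultures labelled for betaIII-tubulin. Branch points are quantified by high-content imaging, with DMSO as negative control and baseline.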

[14] = CCTE_Mundy_HCI_hNP1_Casp3_7: CCTE's Caspase-Glo 3/7 Assay in human neuroprogenitor cells for Apoptosis, Mundy Lab (AID 2284240)
Procedure, shortened: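 Apoptosis is scored by activated caspase-3/7 luminescence in WA09-derived neural progenitor cells, measured 26.5 h after chemical dosing. Values represent gain of signal relative to DMSO vehicle.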

[15] = CCTE_Mundy_HCI_hNP1_CellTiter: CCTE's Cell Titer-Glo 2 Assay in human neuroprogenitor cells for Viability, Mundy Lab (AID 2284241; active = hit-call score of the fitted dose curve at least 0.9, where 1 is the maximum;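 note: a hit is a drop in ATP luminescence versus DMSO meaning reduced viability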)
Procedure, shortened: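 Human neural progenitor cells (hNP1, WA09-derived) were plated on poly-L-ornithine/laminin and grown 40 to 44 hours at 37 °C, 5% CO2 before chemical addition. Twenty-four hours later, ATP was measured by CellTiter-Glo luminescence; loss of signal versus DMSO indicates reduced viability.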

[16] = CCTE_Mundy_HCI_Cortical_Synap_Neur_Matur_NeuronCount: CCTE's Synaptogenesis and Neurite Maturation Assay in rat cortical cells for Neuron Count, Mundy Lab (AID 2284242; active = hit-call score of the fitted dose curve at least 0.9, where 1 is the maximum;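 note: hits reduce neuron count versus DMSO baseline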)
Procedure, shortened: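 Measured at DIV 12: fluorescently labelled neurons (Hoechst nuclei, MAP2) in rat primary cortical cultures, counted by high-content imaging. AraC suppressed glia from DIV 5; DMSO served as negative control.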

Measured: AC50

CNCCC(Oc1ccc(C(F)(F)F)cc1)c1ccccc1 (stereo unspecified)
active: [1] 12.2 µM | [2] 8.96 µM | [3] 9.16 µM | [4] 12.3 µM | [5] 12.9 µM | [6] 11 µM | [7] 11.6 µM | [10] 18.6 µM | [11] 24.8 µM | [12] 16 µM | [13] 10.9 µM | [14] 12.7 µM | [15] 20.7 µM | [16] 5.97 µM
inactive: [8] | [9]
